Measured values taken from PubChem BioAssay (NCATS).
Inconclusive results are not listed. Activity calls are given as the source filed them. Calls come from the whole dose curve; as a rule, active = well fitted inhibition curve with a large enough effect; inconclusive = small, poorly fitted or top-dose-only effect; inactive = flat fitted curve, though single readings scatter.

Assays:
[1] = tested on: P94_40; assay: qHTS profiling for inhibitors of Plasmodium falciparum proliferation (AID 504749);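 note: 0% = DMSO vehicle and full inhibition = artemisinin control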; settings: P. falciparum in erythrocytes, SYBR Green DNA, 72 h; series mostly up to 28.7 µM
Outline: (§1)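 Three-day growth assay of blood-stage parasites in erythrocytes (0.3% parasitemia, 2.5% hematocrit) at 37 C, 5% CO2, quantified by SYBR Green DNA staining after overnight detergent lysis.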

[2] = tested on: PAD; assay: as above; settings: P. falciparum in erythrocytes, SYBR Green DNA, 72 h; series mostly up to 28.7 µM
Outline: as §1

[3] = tested on: PC15; assay: as above; settings: P. falciparum in erythrocytes, SYBR Green DNA, 72 h; series mostly up to 28.7 µM
Outline: as §1

[4] = tested on: PC26; assay: as above; settings: P. falciparum in erythrocytes, SYBR Green DNA, 72 h; series mostly up to 28.7 µM
Outline: as §1

[5] = tested on: PC49; assay: as above; settings: P. falciparum in erythrocytes, SYBR Green DNA, 72 h; series mostly up to 28.7 µM
Outline: as §1

[6] = tested on: SC27B; assay: as above; settings: P. falciparum in erythrocytes, SYBR Green DNA, 72 h; series mostly up to 28.7 µM
Outline: as §1

[7] = tested on: TAB109; assay: as above; settings: P. falciparum in erythrocytes, SYBR Green DNA, 72 h; series mostly up to 28.7 µM
Outline: as §1

[8] = tested on: TAB113; assay: as above; settings: P. falciparum in erythrocytes, SYBR Green DNA, 72 h; series mostly up to 28.7 µM
Outline: as §1

[9] = tested on: TAB165; assay: as above; settings: P. falciparum in erythrocytes, SYBR Green DNA, 72 h; series mostly up to 28.7 µM
Outline: as §1

[10] = tested on: W2; assay: as above; settings: P. falciparum in erythrocytes, SYBR Green DNA, 72 h; series mostly up to 28.7 µM
Outline: as §1

[11] = tested on: CRL-7250; assay: Cytotoxic Profiling of Annotated Libraries Using Quantitative High-Throughput Screening (AID 1296008); settings: Five cell lines viability, CellTiter-Glo ATP luminescence, 48-72 h; active compounds read low; for max response: % is set by controls: 0 for no effect and ±100 for the full control effect
Outline: (§2)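 Cytotoxicity was measured as CellTiter-Glo ATP luminescence, read after 10 min at room temperature. Compound treatment of the cells lasted 48 or 72 hr at 37 degrees Celsius in a qHTS format.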

[12] = tested on: HEK293; assay: as above; settings: Five cell lines viability, CellTiter-Glo ATP luminescence, 48-72 h; active compounds read low
Outline: as §2

[13] = tested on: HaCat; assay: as above; settings: Five cell lines viability, CellTiter-Glo ATP luminescence, 48-72 h; active compounds read low
Outline: as §2

[14] = tested on: KB-3-1; assay: as above; settings: Five cell lines viability, CellTiter-Glo ATP luminescence, 48-72 h, active compounds read low
Outline: as §2

[15] = tested on: NIH3T3; assay: as above; settings: Five cell lines viability, CellTiter-Glo ATP luminescence, 48-72 h; active compounds read low
Outline: as §2

[16] = tested on: HEK293T; assay: qHTS assay to identify novel small-molecules to repurpose for Merkel cell carcinoma treatment (AID 1296009); settings: MCC and control cell lines, CellTiter-Glo viability, 72 h; at 44.8 µM (top of the series) unless noted
Outline: (§3)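 After compound transfer in DMSO, plates were kept 72 hr at 37 degree celsius. Luminescent ATP signal from CellTiter-Glo served as viability measure, normalized against DMSO and no-cell controls.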

[17] = tested on: MCC-13; assay: as above; settings: MCC and control cell lines, CellTiter-Glo viability, 72 h; series mostly up to 46 µM
Outline: as §3

[18] = tested on: MCC-26; assay: as above; settings: MCC and control cell lines, CellTiter-Glo viability, 72 h; series mostly up to 46 µM
Outline: as §3

[19] = tested on: MKL-1; assay: as above; settings: MCC and control cell lines, CellTiter-Glo viability, 72 h; series mostly up to 46 µM
Outline: as §3
Note: nearly all actives have a fitted effect of over 60% in size.

CNCc1ccccc1
inactive: Potency [1] | Potency [2] | Potency [3] | Potency [4] | Potency [5] | Potency [6] | Potency [7] | Potency [8] | Potency [9] | Potency [10] | max response [11] 4.71% | outcome [12] | max response [13] -18.5% | max response [14] -4.93% | max response [15] 1.15% | outcome [16] | outcome [17] | outcome [18] | outcome [19]

O=C(O)c1ccccc1C(=O)Nc1ccc(S(=O)(=O)Nc2nccs2)cc1
inactive: Potency [1] | Potency [2] | Potency [3] | Potency [4] | Potency [5] | Potency [6] | Potency [7] | Potency [8] | Potency [9] | Potency [10] | max response [11] -2.05% | outcome [12] | max response [13] -2.6% | max response [14] 5.93% | max response [15] -7.95% | outcome [16] | outcome [17] | outcome [18] | outcome [19]

O=C1c2ccccc2S(=O)(=O)N1CCCCN1CCN(c2ncccn2)CC1
inactive: Potency [1] | Potency [2] | Potency [3] | Potency [4] | Potency [5] | Potency [6] | Potency [7] | Potency [8] | Potency [9] | max response [11] -12.2% | max response [12] -4.06% | max response [13] -10.1% | max response [14] -5.25% | outcome [15] | outcome [17] | outcome [18] | outcome [19]

O=C(O)/C=C/c1ccc(Cn2ccnc2)cc1
inactive: max response [11] -1.04% | max response [12] -1.65% | max response [13] 4.76% | max response [14] 2.2% | outcome [15] | outcome [17] | outcome [18] | outcome [19]

C[N+](C)(C)CC[N+]1(C)Cc2c(Cl)c(Cl)c(Cl)c(Cl)c2C1
inactive: Potency [1] | Potency [2] | Potency [3] | Potency [4] | Potency [5] | Potency [6] | Potency [7] | Potency [8] | Potency [9] | Potency [10] | max response [11] -7.06% | outcome [12] | max response [13] -6.5% | max response [14] 9.08% | max response [15] 3.9% | outcome [16] | outcome [17] | outcome [18] | outcome [19]

CC(C(=O)O)c1ccc2c(c1)Cc1cccnc1O2 (stereo unspecified)
inactive: Potency [1] | Potency [2] | Potency [3] | Potency [4] | Potency [5] | Potency [6] | Potency [7] | Potency [8] | Potency [9] | Potency [10] | max response [11] -6.8% | outcome [12] | max response [13] -5.6% | max response [14] -7.45% | max response [15] -7.1% | outcome [16] | outcome [17] | outcome [18] | outcome [19]

COc1ccc(O)cc1
inactive: Potency [1] | Potency [2] | Potency [3] | Potency [4] | Potency [5] | Potency [6] | Potency [7] | Potency [8] | Potency [9] | Potency [10] | max response [11] -3.8% | outcome [12] | max response [13] -9.9% | max response [14] -0.988% | max response [15] -13.1% | outcome [16] | outcome [17] | outcome [18] | outcome [19]

O=C(O)Cc1cn(-c2ccccc2)nc1-c1ccc(Cl)cc1
inactive: Potency [1] | Potency [2] | Potency [3] | Potency [4] | Potency [5] | Potency [6] | Potency [7] | Potency [8] | Potency [9] | Potency [10] | max response [11] 3.22% | outcome [12] | max response [13] -24% | max response [14] 2.82% | max response [15] 4.05% | outcome [16] | outcome [17] | outcome [18] | outcome [19]

NS(=O)(=O)c1cc(-c2nn[nH]n2)c(NCc2cccs2)cc1Cl
inactive: Potency [1] | Potency [2] | Potency [3] | Potency [4] | Potency [5] | Potency [6] | Potency [7] | Potency [8] | Potency [9] | Potency [10] | max response [11] 1.54% | outcome [12] | max response [13] -8.31% | max response [14] -9.88% | max response [15] -0.0304% | outcome [16] | outcome [17] | outcome [19]

CC(=O)N1C[C@H](O)C[C@H]1C(=O)O
inactive: outcome [11] | max response [12] 1.84% | max response [13] 4.9% | max response [14] 8.51% | outcome [15] | outcome [17] | outcome [18] | outcome [19]

C=CCN1C[C@H](C(=O)N(CCCN(C)C)C(=O)NCC)C[C@@H]2c3cccc4[nH]cc(c34)C[C@H]21
inactive: outcome [11] | max response [12] 1.65% | max response [13] -1.25% | max response [14] 6.36% | outcome [15] | outcome [17] | outcome [18] | outcome [19]

C[C@]1(Cn2ccnn2)[C@H](C(=O)O)N2C(=O)C[C@H]2S1(=O)=O
inactive: max response [11] -1.81% | outcome [12] | max response [13] -19.5% | max response [14] 13.6% | max response [15] -0.883% | outcome [16] | outcome [17] | outcome [19]

CN[C@@H]1[C@H](O)[C@H](NC)[C@H]2O[C@@]3(O)C(=O)C[C@@H](C)O[C@H]3O[C@@H]2[C@H]1O
inactive: max response [11] -3.95% | max response [12] 1.03% | max response [13] 0.231% | max response [14] 16.3% | max response [15] 2.69% | outcome [17] | outcome [18] | outcome [19]

CN[C@@H]1[C@@H](O)[C@@H](O[C@@H]2[C@H](O)[C@H](O[C@H]3OC(CN)=CC[C@H]3N)[C@@H](N)C[C@H]2N)OCC1(C)O (stereo partly specified)
inactive: max response [11] 2.42% | max response [12] 4.89% | max response [13] 1.23% | max response [14] 25.6% | max response [15] 2.74% | outcome [17] | outcome [18] | outcome [19]

Cc1ccccc1N=Nc1ccc(N=Nc2c(O)ccc3ccccc23)c(C)c1
inactive: Potency [1] | Potency [2] | Potency [3] | Potency [4] | Potency [5] | Potency [6] | Potency [7] | Potency [8] | Potency [9] | Potency [10] | max response [11] -16.7% | outcome [12] | max response [13] 0.728% | max response [14] 9.66% | max response [15] 0.522% | outcome [16] | outcome [17] | outcome [18] | outcome [19]
